High-throughput results (PubChem BioAssay)
Shown are actives, neighbours in structure and some others; about 2.4% of the full set was active somewhere.
Cruzain noTriton – inhibitors of Trypanosoma cruzi cruzain without detergent; P25779; purified cruzain, Z-FR-AMC fluorescence, no detergent; Potency, µM, inactives show max response, negative = inhibition, most hits filed as inhibitors; 2.3% of 200,000 active; AID 1476;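 further: plate controls were enzyme without inhibitor for no effect and buffer without enzyme for full effect; nearly all actives have a fitted effect of over 40% in size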
Target sequence (P25779 123-467 limits assumed): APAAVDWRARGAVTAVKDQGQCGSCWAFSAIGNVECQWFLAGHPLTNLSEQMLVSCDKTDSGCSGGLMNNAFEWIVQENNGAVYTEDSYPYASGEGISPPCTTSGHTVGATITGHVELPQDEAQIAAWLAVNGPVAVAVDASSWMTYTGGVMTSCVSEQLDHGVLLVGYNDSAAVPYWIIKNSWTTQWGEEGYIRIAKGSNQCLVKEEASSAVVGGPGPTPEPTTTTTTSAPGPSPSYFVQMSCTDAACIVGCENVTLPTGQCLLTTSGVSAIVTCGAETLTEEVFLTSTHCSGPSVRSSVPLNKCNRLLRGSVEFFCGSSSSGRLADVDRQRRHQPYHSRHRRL
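Purified cruzain at 1.5 nM, pre-incubated 15 min with compound at room temperature in 100 mM sodium acetate pH 5.5, 5 mM DTT, 0.00005% Triton X-100. Reaction started with 2 uM Z-FR-AMC; AMC fluorescence increase over 60 s gives rate.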
Cruzain Triton – inhibitors of Trypanosoma cruzi cruzain with detergent; P25779; 0.43% of 200,000 active; Potency, µM, for inactives: max response, negative = inhibition, most hits filed as inhibitors; purified cruzain, Z-FR-AMC fluorescence, 0.01% Triton;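 further: plate controls were neutral wells for no effect and buffer without enzyme for full effect; nearly all actives have a fitted effect of over 40% in size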
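Detergent-containing arm of a paired screen for aggregation-based inhibition: 0.01% Triton X-100 present. Cruzain at 1.5 nM cleaved 2 uM Z-FR-AMC at pH 5.5 with 5 mM DTT; AMC fluorescence gain over 60 s measured activity.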
Numbers without * were called inactive; u = inconclusive. The call rests on the fitted dose curve; in most records, active means well fitted curve in the direction sought with a large enough effect; inconclusive means small, poorly fitted or top-dose-only effect, or another doubt; inactive means no such curve, though single readings can be large; an effect the other way counts as inactive or inconclusive. Potency means the concentration at half of the fitted maximal effect.

SMILES	Cruzain noTriton	Cruzain Triton
CCN1CCN(c2oc(/C=C/c3cc(OC)c(OC)c(OC)c3)nc2C#N)CC1	-4%	-1%
O=C(Nc1c(C(=O)c2ccccc2)oc2ccccc12)c1cc(-c2ccccc2O)n[nH]1	13µM*	-4%
O=C(O)c1cc2c(s1)-c1ccccc1OC2	25µM*	u
O=c1nc(Nc2ccccc2)sc2ccc([N+](=O)[O-])cc12	10µM*	-3%
CCCc1nc2ccccc2n1CCOc1ccccc1	0%	-6%
O=C(c1cccs1)[C@@H]1[C@@H]2C(=O)N(Cc3ccc4c(c3)OCO4)C(=O)[C@@H]2C2c3ccccc3C=CN21 (stereo not given in full)	25µM*	-2%
C1=C(CCNc2ncnc3c2[nH]c2ccccc23)CCCC1	-23%	-16%
CCOC(=O)c1sc(NC(=O)CSc2nc(-c3ccco3)cc(C(F)(F)F)n2)c(C(=O)OC)c1C	-9%	1%
CCN1CCC[C@@H](OC(=O)C(c2ccccc2)c2ccccc2)C1	-16%	-2%
CCc1ccc(OCCSc2nc3ccccc3n2CC(=O)N2CCCCC2)cc1	14%	-5%
CCn1cc(S(=O)(=O)CC(=O)Nc2ccc(C)cc2)c2ccccc21	-8%	-3%
CCS(=O)(=O)c1cccc(C(=O)Nc2ccc(-c3nc4ccccc4s3)c(O)c2)c1	2%	-5%
CCc1c(C)nc(N)n2c(SCC(=O)N3CCCc4ccccc43)nnc12	1%	4%
CCOc1ccc(-c2nnc(SCC(=O)N(CC)c3cccc(C)c3)o2)cc1	-14%	-3%
COC(=O)c1ccccc1NC(=O)c1ccc(COc2ccccc2)o1	-17%	-12%
Cc1ccnc(N/C=C(\C#N)c2nc(-c3cccc(Br)c3)cs2)c1	25µM*	u
C=CCc1ccccc1OCC(CN1CCCCC1)OC(C)=O (stereo not given)	2%	-4%
CC(C)(C)c1ccc(-c2nc(SCCCOc3ccccc3)n3[nH]c(=O)cc3n2)cc1	13µM*	-7%
COCCNC(=O)Nc1ccc2nc(-c3cccs3)c(-c3cccs3)nc2c1	u	-10%
CCOc1cc(/C=N/N=C(/N)c2nonc2N)cc(Br)c1OCc1ccc(Cl)cc1	4µM*	2%
Cc1cc(Nc2cccc(F)c2)nc(NCc2ccccc2)n1	6%	-7%
CC(=O)c1c(C)[nH]c(C(=O)COC(=O)CCSc2ccccc2)c1C	u	16µM*
Fc1ccccc1CSc1nnnn1-c1ccc2c(c1)OCO2	-5%	-3%
COc1ccc(CNC(=O)Cn2nnc(-c3ccc(NC(=O)C4CCCCC4)cc3)n2)cc1	10µM*	3%
COc1ccc(C(=O)c2ccc(O)cc2)c(O)c1O	-11%	-1%
SMILES	Cruzain noTriton	Cruzain Triton
O=C(CSc1ccc(Cl)cc1)Nc1ccc(N2CCN(C(=O)c3ccco3)CC2)cc1	-10%	-1%
Cc1ccccc1NS(=O)(=O)c1cc(C(=O)NCCC2=CCCCC2)ccc1Cl	-1%	-2%
O=C(Nc1ccc(Cl)c(Cl)c1)c1cc(S(=O)(=O)N2CCN(c3cccc(Cl)c3)CC2)ccc1F	3.2µM*	1%
O=S(=O)(c1ccc(F)cc1)N(Cc1nc(-c2ccc(Cl)cc2)no1)C1CCCCC1	5%	-3%
O=c1c(-c2ccccc2)nc2cnc(N3CCOCC3)nc2n1C[C@H]1CCCO1	5%	0%
CCOc1ccc(-c2cn(-c3ccc(C)cc3)c(SCC(=O)Nc3ccc(C)cc3)n2)cc1	25µM*	2%
COc1ccc(/C=C/c2nc(C#N)c(N3CCCCCC3)o2)cc1OC	u	-4%
O=C(CSc1nccn1Cc1ccc2c(c1)OCO2)Nc1ccccc1F	-7%	-3%
CCOC(=O)CN(C(=O)CSc1nnc(-c2ccncc2)n1CCCOC)c1ccccc1	22%	-1%
Cc1nnc(SCC(=O)NCc2cccs2)n1-c1ccccc1	12%	7%
O=C(Nc1nc2c(s1)CCCC2)c1cc(-c2ccccc2)nc2ccccc12	20µM*	-6%
N#Cc1ccc(-c2csc(NC(=O)c3ccc(S(=O)(=O)N4CCc5ccccc5C4)cc3)n2)cc1	6.3µM*	-2%
CC(C)Oc1ccc(CNC(=O)C2COc3ccccc3C2)cc1 (stereo not given)	1%	-2%
Cn1nnc2cc(NC(=O)N3CCN(c4ccccn4)CC3)ccc21	5%	-4%
O=C(CN1CCN(c2ccc(Cl)cc2)CC1)Nc1ccc(F)cc1F	3%	-8%
C=CCN(c1ccccc1)S(=O)(=O)c1ccc2c(c1)oc(=O)n2C	0%	2%
Cc1ccc(-c2nc(-c3nccc4ccccc34)oc2-c2ccccc2)cc1	-4%	0%
Nc1ccc(-c2ccc(Nc3cc(S(=O)(=O)O)c(N)c4c3C(=O)c3ccccc3C4=O)cc2)c(S(=O)(=O)O)c1	-1%	3%
CN(C)c1ccc(-c2noc(-c3ccccc3O)n2)cc1	25µM*	22µM*
Cc1ccc2nc(C3CCCN(C(=S)Nc4cccc(C)c4C)C3)[nH]c2c1 (stereo not given)	16µM*	14µM*
Cc1nc(NC(=O)c2ccccc2)sc1-c1csc(NCCc2ccccc2)n1	u	-9%
Cc1ccc(Cn2c(SCC(C)C)nc3c2c(=O)[nH]c(=O)n3C)cc1	10µM*	1%
Cn1cc(S(=O)(=O)N2CCCCCC2)cc1C(=O)NCc1ccc(Cl)cc1	-6%	-26%
N#Cc1c(NC(=O)Cn2cnc3ccccc3c2=O)oc(-c2ccccc2)c1-c1ccccc1	25µM*	1%
C=CCNc1sc(C(=O)c2ccc(Br)s2)c(N)c1C#N	16µM*	-1%
SMILES	Cruzain noTriton	Cruzain Triton
Cc1cccc(-n2cc(-c3ccccc3)nc2SCC(=O)Nc2ccccc2Cl)c1	-11%	0%
CC1CCN(c2oc(-c3cccs3)nc2S(=O)(=O)c2ccccc2)CC1	-4%	-5%
CCOC(=O)c1c(C)c(C(=O)NCCCOC)c(C)n1C	3%	6%
O=C(Nc1cc(Sc2ccccn2)cc([N+](=O)[O-])c1)c1ccc(Cl)cc1	13µM*	4%
Cc1cc(N/N=C/c2c(O)ccc3ccccc23)nc(-c2ccccc2O)n1	16µM*	0%
Cc1cc(C(=O)CSc2nnc(-c3ccco3)o2)c(C)n1-c1ccc2c(c1)OCCO2	10µM*	-4%
Cc1noc(C)c1C(=O)N1CCC2(CCCN(Cc3ccc(C#N)cc3)C2)CC1	-7%	7%
Cc1ccc2nc(N3CCN(c4ccccc4)CC3)c3nnnn3c2c1	-2%	0%
O=C1CCCN1CCCn1cnc2c([nH]c3ccc(F)cc32)c1=O	3%	-4%
CCOC(=O)c1sc(NC(=O)COC(=O)CNC(=O)c2ccco2)c(C(=O)OCC)c1C	u	-14%
CCn1c2ccccc2c2cc(/C=N/NC(=O)c3ccccc3)ccc21	32µM*	u
CCOc1ccc2nc(Cl)c(/C=C/C(=O)c3ccco3)cc2c1	-16%	-1%
COc1ccc(C2=NCCc3cc(OC)c(OC)cc32)cc1OC	-4%	-9%
